Shown are actives, neighbours in structure and some others; about 11% of the full set was active somewhere.
BAZ2B block – qHTS Assay for Inhibitors of BAZ2B; Bromodomain adjacent to zinc finger domain protein 2B (Homo sapiens), Q9UIF8; AlphaScreen BAZ2B-H3K14Ac peptide displacement; Potency, µM (doses to about 114 µM), for the others: at the top dose activity change, negative = inhibition, hits mostly inhibitors; 360,000 tested, 4.4% active; note: potency is the fitted concentration of half-maximal effect; % is set by controls: 0 for no effect and ±100 for the full control effect; nearly all actives have a fitted effect of over 60% in size
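Inhibition is scored as reduced AlphaScreen emission. The BAZ2B/b-H3(5-23)K14Ac complex (50 nM each) in PBS pH 7.4, 0.01% Tween-20 meets compound (up to 110 uM) for 30 min at RT before bead addition.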
JMJD2A Tudor inh – qHTS Assay for Inhibitors of JMJD2A-Tudor Domain. Potency, µM (top dose mostly 114 µM), for the others: top-dose activity change, negative = inhibition, actives largely listed as inhibitors. 390,000 tested, 4.4% active. Lysine-specific demethylase 4A (Homo sapiens), O75164. AlphaScreen JMJD2A-Tudor / H3K4me3 peptide binding; note: potency is the fitted concentration of half-maximal effect; % is set by controls: 0 for no effect and ±100 for the full control effect; nearly all actives have a fitted effect of over 50% in size
G9a inh – qHTS Assay for Inhibitors of Histone Lysine Methyltransferase G9a; Histone-lysine N-methyltransferase EHMT2 (Homo sapiens), Q96KQ7; 350,000 tested, 8.8% active; AID 504332, 2011; G9a H3K9 monomethylation, AlphaScreen, 2 h; Potency, µM (series often up to 102 µM), without a hit: at the top dose activity, negative = inhibition, actives largely listed as inhibitors; note: potency is the fitted concentration of half-maximal effect; % is set by controls: 0 for no effect and ±100 for the full control effect; nearly all actives have a fitted effect of over 75% in size
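Using a bead-based AlphaScreen, monomethylated H3K9 product from 2 h room-temperature reactions (G9a 20 nM, peptide 500 nM, SAM 20 uM) was detected with 0.5 ug/mL rabbit anti-H3K9me1 antibody.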
PI5P4Ka inh – qHTS for Inhibitors of phosphatidylinositol 5-phosphate 4-kinase (PI5P4K) | Phosphatidylinositol 5-phosphate 4-kinase type-2 alpha (Homo sapiens), P48426 | PI5P4Kalpha enzyme, ADP-Glo luminescence, 60 min; active compounds read low | max response, % | 330,000 tested, 1.2% active | AID 652105, 2013; active = max response of -50% or lower; inconclusive = between -30% and -50%; inactive = -30% or higher; note: value at the top dose of about 77 µM; % is set by controls: 0 for no effect and ±100 for the full control effect
Target sequence (P48426 whole entry, looked up): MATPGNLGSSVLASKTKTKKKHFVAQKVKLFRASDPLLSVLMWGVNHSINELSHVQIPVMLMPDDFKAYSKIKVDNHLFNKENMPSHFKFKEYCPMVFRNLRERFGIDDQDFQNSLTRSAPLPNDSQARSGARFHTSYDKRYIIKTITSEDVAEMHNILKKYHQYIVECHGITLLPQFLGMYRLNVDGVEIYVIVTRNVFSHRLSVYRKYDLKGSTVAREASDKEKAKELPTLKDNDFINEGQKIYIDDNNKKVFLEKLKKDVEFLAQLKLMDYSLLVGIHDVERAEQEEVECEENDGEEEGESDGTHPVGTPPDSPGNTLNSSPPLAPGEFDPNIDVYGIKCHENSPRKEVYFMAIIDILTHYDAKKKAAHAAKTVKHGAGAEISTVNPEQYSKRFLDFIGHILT
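Single end-point luminescence (ADP-Glo) quantified ADP from PI5P4Kalpha turnover; ATP 5 microM final, 1 h at RT, 0.1% CHAPS and 0.28 mM EGTA in HEPES pH 7.4.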
L3MBTL1 inh – qHTS Assay for the Inhibitors of L3MBTL1 | Lethal(3)malignant brain tumor-like protein 1 (Homo sapiens), Q9Y468 | AlphaScreen L3MBTL1–H3K9me1 peptide binding | Potency, µM (doses to about 57.1 µM), for inactives: at the highest dose activity, negative = inhibition, actives largely listed as inhibitors | 230,000 tested, 0.66% active; note: potency is the fitted concentration of half-maximal effect; % is set by controls: 0 for no effect and ±100 for the full control effect; nearly all actives have a fitted effect of over 60% in size
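L3MBTL1 50 nM + b-AHA-H3(1-15)K9me1 75 nM, 30 min RT; compound added, 30 min RT; streptavidin donor/Ni-chelate acceptor beads 10 ug/mL each final, 30 min RT dark; AlphaScreen read.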
HP1b binding inh – HTS for Inhibitors of HP1-beta Chromodomain Interactions with Methylated Histone Tails; Potency, µM (top dose mostly 114 µM), for inactives: at the highest dose activity change, negative = inhibition, hits mostly inhibitors; Chromobox protein homolog 1 (Homo sapiens), P83916; AlphaScreen HP1-beta / biotin-H3K9me3 peptide binding; 390,000 tested, 0.56% active; note: potency is the fitted concentration of half-maximal effect; nearly all actives have a fitted effect of over 70% in size
Target sequence (P83916 whole entry, looked up): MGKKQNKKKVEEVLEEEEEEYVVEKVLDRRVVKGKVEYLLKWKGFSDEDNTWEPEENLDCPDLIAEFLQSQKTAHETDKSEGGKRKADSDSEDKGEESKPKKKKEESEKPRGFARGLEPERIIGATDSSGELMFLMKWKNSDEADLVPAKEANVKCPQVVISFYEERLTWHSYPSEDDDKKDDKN
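AlphaScreen: HP1-beta (50 nM) preformed 30 min with biotin-H3(1-18)K9me3 peptide (50 nM) in PBS pH 7.4, 0.01% Tween-20. Compound added for 30 min at RT, then streptavidin donor/nickel chelate acceptor beads (10 ug/mL) for 30 min.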
Starred values were filed as active, the others as inactive; [ ] = remark or other dose. Unless noted, calls come from the whole dose curve; as a rule, active = well fitted inhibition curve with a large enough effect; inconclusive = small, poorly fitted or top-dose-only effect; inactive = no such curve, though single readings can be large or run the other way.

What do the screens show for `CCN(CC)CCN1C(=O)C(=O)/C(=C(/O)c2ccc(F)cc2)C1c1cccnc1` (stereo unspecified)?
BAZ2B block: -9%; JMJD2A Tudor inh: -14%; G9a inh: 25µM*; PI5P4Ka inh: 1; L3MBTL1 inh: 12%; HP1b binding inh: 30%

How did CC(=O)c1c(C)nc(-c2ccc(Cl)cc2)nc1N=CN(C)C do in these assays?
BAZ2B block: 79µM*; JMJD2A Tudor inh: inconclusive; G9a inh: 3.5µM*; PI5P4Ka inh: 1; L3MBTL1 inh: 6%; HP1b binding inh: 17%

Results for O=C(/C(=N/N=C/c1ccc(O)c(O)c1O)c1ccccc1)c1ccccc1 ?
BAZ2B block: 32µM*; JMJD2A Tudor inh: 35µM*; G9a inh: 1.1µM*; PI5P4Ka inh: -65*; L3MBTL1 inh: 20µM*; HP1b binding inh: inconclusive

Results for O=C1/C(=C/c2ccccn2)SC(=S)N1Cc1ccccc1 ?
BAZ2B block: -10%; JMJD2A Tudor inh: -18%; PI5P4Ka inh: -6; L3MBTL1 inh: 1%; HP1b binding inh: 1%

How did CCn1c(C)c2c([n+]1CC)CC(C)(C)CC2=O do in these assays?
BAZ2B block: 7%; JMJD2A Tudor inh: 32µM*; G9a inh: 16µM*; HP1b binding inh: -3%

Results for CC(Sc1nc2ccccc2c(=O)[nH]1)C(=O)O (stereo unspecified) ?
BAZ2B block: -7%; JMJD2A Tudor inh: -8%; G9a inh: 3.2µM*; HP1b binding inh: 13%

How did Cc1ccc(CNC(=O)c2nnn(Cc3ccc(F)cc3)c2N)cc1 do in these assays?
BAZ2B block: -21%; JMJD2A Tudor inh: -13%; G9a inh: -23%[59 µM]; HP1b binding inh: -5%

How did COc1cccc(CNC(=O)CCCn2nc(C)c3sc4ccccc4c3c2=O)c1 do in these assays?
BAZ2B block: 1%; JMJD2A Tudor inh: -5%; G9a inh: -34%[59 µM]; HP1b binding inh: 55%

Results for CCc1ccc2oc(=O)cc(CN3CCN(c4ccc(F)cc4)CC3)c2c1 ?
BAZ2B block: -30%; JMJD2A Tudor inh: -19%; G9a inh: 50µM*; PI5P4Ka inh: 4; L3MBTL1 inh: -20%; HP1b binding inh: 22%

How did Cn1c(=O)c(-c2cccc(F)c2)nc2cncnc21 do in these assays?
G9a inh: 1%[0.501 µM]

What do the screens show for `COc1ccccc1N1C(=O)C=C(Sc2nc(C)cc(C)n2)C1=O`?
BAZ2B block: inconclusive; JMJD2A Tudor inh: 7.9µM*; G9a inh: 0.45µM*; PI5P4Ka inh: -57*; L3MBTL1 inh: -6%; HP1b binding inh: 8.9µM*

What do the screens show for `O=C1NC(=S)SC1=Cc1cc(Br)ccc1O`?
JMJD2A Tudor inh: 20µM*; PI5P4Ka inh: -77*; HP1b binding inh: inconclusive

What do the screens show for `CCOc1ccccc1CN1CCc2nc(N3CCN(c4ccccc4F)CC3)ncc2C1`?
BAZ2B block: 56µM*; JMJD2A Tudor inh: 79µM*; G9a inh: inconclusive; HP1b binding inh: -5%

What do the screens show for `COc1cccc(/C(O)=C/C(=O)C(=O)Nc2ccc(S(=O)(=O)NC(C)=O)cc2)c1`?
BAZ2B block: inconclusive; JMJD2A Tudor inh: 8.9µM*; G9a inh: 10µM*; PI5P4Ka inh: 2; L3MBTL1 inh: 13%; HP1b binding inh: 7%

How did O=S(=O)(c1ccccc1)c1nnn2c1nc(NCc1ccc(F)cc1)c1sccc12 do in these assays?
BAZ2B block: inconclusive; JMJD2A Tudor inh: -16%; G9a inh: -38%[59 µM]; HP1b binding inh: 22%

How did O=C(CCCN1C(=O)S/C(=C\C=C\c2ccccc2)C1=O)Nc1ccc(C(=O)O)cc1 do in these assays?
BAZ2B block: 56µM*; JMJD2A Tudor inh: -19%; G9a inh: inconclusive; PI5P4Ka inh: -2; HP1b binding inh: 1%

Results for CN(C)Cc1c(O)ccc2ccccc12 ?
BAZ2B block: -18%; JMJD2A Tudor inh: 5%[11.4 µM]; G9a inh: 7.9µM*; PI5P4Ka inh: -5; L3MBTL1 inh: -4%; HP1b binding inh: 36%

What do the screens show for `CCc1ccc(C(=O)c2cn(CC(=O)Nc3ccc4c(c3)OCO4)c3ccc(Cl)cc3c2=O)cc1`?
BAZ2B block: -27%; JMJD2A Tudor inh: -13%; G9a inh: -3%[59 µM]; HP1b binding inh: 15%

Results for Cc1c(Cl)cccc1NS(=O)(=O)c1ccccc1 ?
JMJD2A Tudor inh: -5%; PI5P4Ka inh: 2; HP1b binding inh: 3%

What do the screens show for `O=C1C(=O)N(CCN2CCOCC2)C(c2ccccc2)/C1=C(\O)c1ccc2c(c1)OCCO2` (stereo unspecified)?
BAZ2B block: -15%; JMJD2A Tudor inh: inconclusive; G9a inh: inconclusive; PI5P4Ka inh: -18; HP1b binding inh: 9%

How did O=C(NCCCN1CCOCC1)c1ccc2c(=O)n(Cc3ccccc3)c(=S)[nH]c2c1 do in these assays?
BAZ2B block: -26%; JMJD2A Tudor inh: -10%; G9a inh: 50µM*; PI5P4Ka inh: -2; HP1b binding inh: 39%

How did CCS(=O)(=O)N1CC(=O)N(c2cccc(Cl)c2C)C(C)(C(=O)NC2CCCCC2)C1 (stereo unspecified) do in these assays?
BAZ2B block: 3%; JMJD2A Tudor inh: -6%; G9a inh: 5%[59 µM]; HP1b binding inh: 15%

Results for O=C(OCc1cc(=O)n2nc(-c3cccs3)sc2n1)c1ccccc1Br ?
BAZ2B block: -32%; JMJD2A Tudor inh: -36%; G9a inh: 11%[59 µM]; HP1b binding inh: 56%

Results for CCOC(=O)c1c(-c2ccc(C)cc2)csc1NC(=O)c1cc2ccccc2oc1=O ?
BAZ2B block: 40µM*; JMJD2A Tudor inh: -5%; G9a inh: 3%[0.501 µM]; PI5P4Ka inh: 5; L3MBTL1 inh: -5%; HP1b binding inh: 15%

Results for O=S(=O)(c1ccccc1)N1CCN(C(=S)NCCCN2CCOCC2)CC1 ?
BAZ2B block: -11%; JMJD2A Tudor inh: -9%; G9a inh: inconclusive; PI5P4Ka inh: 4; L3MBTL1 inh: 1%; HP1b binding inh: 29%

Results for COc1ccccc1NC(=O)C1=C(C)Nc2nc(SCc3ccccc3Cl)nn2C1c1ccccn1 (stereo unspecified) ?
BAZ2B block: 1%; JMJD2A Tudor inh: 1%; G9a inh: -28%[59 µM]; HP1b binding inh: 28%

Results for Cc1ccccc1OCC(=O)Nc1cccc(Cl)c1C ?
BAZ2B block: inconclusive; JMJD2A Tudor inh: -3%; PI5P4Ka inh: 2; L3MBTL1 inh: 21%; HP1b binding inh: 60%

How did Cc1cccc(N2CCN(C(=O)c3ccc4c(c3)c(C)c(C)n4C)CC2)c1C do in these assays?
BAZ2B block: 0%; JMJD2A Tudor inh: -2%; G9a inh: -4%[59 µM]; HP1b binding inh: inconclusive

High-throughput results as filed in PubChem BioAssay.
